GDH-TPI inh = inhibits GDH-TPI coupling enzymes, artifact for Mtb FBA screen | hit rate 1.2% among 360,000 | inhibition, % at 4.8 µM | GDH-TPI coupled enzyme counterscreen, NADH absorbance
Mtb FBA inh = inhibitors of M. tuberculosis fructose-bisphosphate aldolase | P9WQA3 | purified M. tuberculosis FBA, fluorescence read-out | inhibition, % at 1 µM | hit rate 2.3% among 360,000 | AID 588726; in the data active = inhibition above about 27%
Target sequence (P9WQA3 whole entry, looked up): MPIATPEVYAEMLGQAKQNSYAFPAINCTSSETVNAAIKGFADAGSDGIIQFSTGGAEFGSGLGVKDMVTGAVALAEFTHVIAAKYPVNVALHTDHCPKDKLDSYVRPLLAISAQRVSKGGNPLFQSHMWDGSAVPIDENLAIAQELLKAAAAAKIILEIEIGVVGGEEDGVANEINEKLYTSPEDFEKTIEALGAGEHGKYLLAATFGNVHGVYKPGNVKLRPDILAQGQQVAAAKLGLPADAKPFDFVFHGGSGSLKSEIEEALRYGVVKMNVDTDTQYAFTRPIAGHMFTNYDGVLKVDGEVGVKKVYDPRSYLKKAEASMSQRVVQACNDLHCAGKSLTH
Mtb bLac sens = beta-lactam sensitization of Mtb H37Rv; AID 434955; M. tuberculosis H37Rv growth with meropenem, percent inhibition; inhibition, % at 25 µM; hit rate 0.27% among 330,000; call rule not given here;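 note: growth measured after seven days incubation then overnight dye step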
MazF activator = increases E. coli MazEF RNase cleavage of RNA; activation, % at 20 µM; FAM/BHQ RNA-DNA oligo cleavage fluorescence, 5 h; hit rate 0.32% among 350,000; P0AE70; in the data active = activation above about 50%
Target sequence (P0AE70 whole entry, looked up): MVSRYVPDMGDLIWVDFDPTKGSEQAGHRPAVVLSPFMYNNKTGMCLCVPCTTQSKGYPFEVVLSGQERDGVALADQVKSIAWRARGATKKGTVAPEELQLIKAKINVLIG
CCHF vOTU inh = CCHFV vOTU protease inhibition. hit rate 0.55% among 370,000. inhibition, % at 11.5 µM. Pep-AMC fluorescence. AID 651958
Of the large screens only hits and unclear results are named; the others gave an inactive call; ! = a repeat was not active. In the library only some 4% were active in any assay of this set; here they are far more common. Cut-off read from the data, not from the text of the source, unless noted: active = inhibition above about 30%; inactive = the rest.

CCN(C(=O)COC(=O)c1ccccc1NCc1ccco1)c1c(N)n(Cc2ccccc2)c(=O)[nH]c1=O	Mtb FBA inh 142 (no result: Mtb bLac sens)
CC1(C)Oc2cc3oc(-c4cc(O)cc(O)c4)cc3cc2CC1O (stereo not given)	Mtb FBA inh 89.0
c1csc(-c2ccnc3ncnn23)c1	Mtb FBA inh 160
CN(C)c1ccc(C(=O)NCCc2ccccc2-c2ccccc2CCC(=O)NCc2ccccc2)cc1	none (no result: GDH-TPI inh, Mtb FBA inh, Mtb bLac sens, MazF activator)
Cc1cccc(-n2c(O)c(C=Nc3ccccc3-c3n[nH]c(=S)[nH]c3=O)c3ccccc3c2=O)n1	GDH-TPI inh 37
COc1ccc2[nH]c3c(c2c1)CCN[C@]31C(=O)Nc2ccccc21	none (no result: GDH-TPI inh, Mtb FBA inh, Mtb bLac sens, MazF activator)
CC1CCCN(Cc2c(O)ccc3c(=O)c(-c4ccc(Cl)cc4)coc23)C1 (stereo not given)	none (no result: Mtb bLac sens)
COC(=O)[C@]12C[C@H](CC(=O)N3CCSCC3)C(=O)N(CCC3=CCCCC3)C1=C[C@H](C1CCCC1)O[C@@H]2C	none (no result: GDH-TPI inh, Mtb FBA inh, Mtb bLac sens, MazF activator)
NC(N)=NC(=O)c1nc(Cl)c(N2CCCCCC2)nc1N	none
O=C(N/N=C/c1ccc2c(c1)OCO2)/C(=C/c1ccc2c(c1)OCO2)NC(=O)c1ccccc1	GDH-TPI inh 55
CCOC(=O)CSC1=NC(=O)/C(=C/c2ccc(Br)cc2)S1	none
c1ccc(-c2c[nH]c3cccc(-c4cc5ccccc5o4)c23)cc1	none (no result: GDH-TPI inh, Mtb FBA inh, Mtb bLac sens, MazF activator)
CNc1oc(-c2cccc3ccccc23)nc1C#N	Mtb FBA inh active
COC(=O)[C@]12C[C@H](CC(=O)NCc3cccs3)C(=O)N(Cc3ccco3)C1=C[C@H](COCc1ccccc1)O[C@@H]2C	none (no result: GDH-TPI inh, Mtb FBA inh, Mtb bLac sens, MazF activator)
COc1cccc(Oc2c(C)oc3c(CN4CCCCC4)c(O)ccc3c2=O)c1	Mtb FBA inh 179
O=C(/C=C/c1ccc(O)c(O)c1)O[C@@H]1C[C@](O)(C(=O)O)C[C@@H](O)[C@H]1O	GDH-TPI inh 49.8!
COC(=O)[C@]12C[C@H](CC(=O)N3CCCC3)C(=O)N(CCC3=CCCCC3)C1=C[C@H](C(C)C)O[C@@H]2C1CC1	none (no result: GDH-TPI inh, Mtb FBA inh, Mtb bLac sens, MazF activator)
C=CCN1C(=O)C2(c3ccccc31)C1CCCC=C1C(C#N)=C(N)C2(C#N)C#N (stereo not given)	GDH-TPI inh 30.6
C=CCNC(=O)/C(C#N)=C/c1c(N2CC(C)OC(C)C2)nc2ccccn2c1=O (stereo not given)	Mtb FBA inh 126
Cc1cccc(Nc2ncc3c(n2)CC(c2ccco2)CC3=O)c1 (stereo not given)	none
CCOC(=O)C(NC(=O)c1ccccc1)=C(C)C	none
CCCN1CCN(C(=O)C2CCN(S(=O)(=O)c3c(C)noc3/C=C/c3ccc(C)cc3)CC2)CC1	GDH-TPI inh 32
COC(=O)[C@]12C[C@H](CC(=O)N3CCCCC3)C(=O)N(CCC3=CCCCC3)C1=C[C@H](C(C)C)O[C@@H]2C1CC1	none (no result: GDH-TPI inh, Mtb FBA inh, Mtb bLac sens, MazF activator)
CN(CC(=O)Nc1ccccc1Cl)CC(=O)c1c(N)n(Cc2ccccc2)c(=O)n(C)c1=O	MazF activator 66.5
O=C(N/N=C/C(Br)=C/c1ccccc1)c1ccccc1F	GDH-TPI inh 32
COc1cccc2sc3cc(C#Cc4ccccn4)ccc3c(=O)c12	none
O=C(Nc1sc2c(c1C(=O)NCC(O)CO)CCCC2)c1ccccc1 (stereo not given)	none
COc1ccc(CNS(=O)(=O)c2cc3c(cc2Br)CC(C)N3C(C)=O)cc1 (stereo not given)	none (no result: GDH-TPI inh, Mtb FBA inh, Mtb bLac sens, MazF activator)
O=C(CN1CCOCC1)N/N=C/c1ccccc1	none
COc1ccc(OC)c(/C=N/NC(=O)c2cc3c(OC)cccc3[nH]2)c1	GDH-TPI inh 60.5
Cc1cc(-c2nc3cccnc3s2)ccc1NS(=O)(=O)c1cccs1	GDH-TPI inh 42, Mtb FBA inh active
CCOc1ccccc1NC(=O)Cn1nnc(C(=O)NCc2ccc3c(c2)OCO3)c1N	MazF activator 65.4
N#Cc1nc(-c2ccccc2)oc1N1CCCCC1	Mtb FBA inh active (no result: CCHF vOTU inh)
COc1ccc(-c2nc(C#N)c(N3CCCCCC3)o2)cc1OC	GDH-TPI inh 31.4, Mtb FBA inh active
CC(=O)Nc1cc(C(=O)CSc2nnc(C3CC3)n2C2CC2)ccc1O	none
Cc1ccccc1N(CC(=O)N/N=C/c1ccc(N(C)C)cc1)C(=O)c1ccccc1	GDH-TPI inh 40.3
Cc1cc(Cl)ccc1-c1nc(NCc2ccccc2)nc2ccsc12	none (no result: Mtb bLac sens, MazF activator)
Cc1nc(N2CCOCC2)c2c(C)c(C(=O)Nc3ccccc3Cl)sc2n1	GDH-TPI inh 31
COc1ccc(C[N+]2=C(N)NC3=C4CCCCC4n4c(=O)n(-c5ccccc5)c(=O)n4C3C2)c(OC)c1 (stereo not given)	none (no result: GDH-TPI inh, Mtb FBA inh, Mtb bLac sens, MazF activator)
Nc1nccnc1C(=O)OCC(=O)N1CCN(S(=O)(=O)c2ccc(Cl)cc2)CC1	Mtb FBA inh 148.5
COCCn1c(-c2ccc(C#N)cc2)nc2c1c(=O)[nH]c(=O)n2Cc1ccccc1	Mtb FBA inh active
COc1ccc(C(=O)/C=C/c2ccc(O)cc2)cc1	GDH-TPI inh 31
CCOc1ccc(/C=C(\C)C(=O)c2c(C)cc(C)[nH]c2=O)cc1	GDH-TPI inh 45.7
COCCNC(=O)c1cc2c(=O)n3cccc(C)c3nc2n1C	none
Cc1ccc(-n2c(SCC(=O)c3ccc(F)cc3)nnc2-c2cccnc2)cc1	none (no result: GDH-TPI inh, Mtb FBA inh, Mtb bLac sens, MazF activator)
Cc1cc(OCC(=O)N2CCN(c3ccccc3)CC2)c2c(C)cc(=O)oc2c1	none
N#C/C(=N\Nc1c(Cl)cccc1Cl)C(=O)NN	GDH-TPI inh 32
Cc1ccc(S(=O)(=O)NCCC(=O)Oc2ccc3ccc(=O)oc3c2)cc1	Mtb FBA inh active
COc1cc2c(cc1OC)C(CCc1ccccc1)=NCC2	Mtb FBA inh 158
Cc1ccc2c(C)c3ccc4ccccc4c3c[n+]2c1	Mtb FBA inh active (no result: Mtb bLac sens)
CCCCNc1c(-c2ccc(SC3CCCCC3)cc2)nc2ccccn12	Mtb FBA inh 50
Cc1ccc(NC(=O)c2ccc(-c3nn(C)c(=O)c4ccccc34)cc2)cc1	none
COc1cc2c(cc1NC(=O)CSc1nnc(-c3ccccc3F)n1-c1ccc(C)cc1)oc1ccccc12	none (no result: GDH-TPI inh, Mtb FBA inh, Mtb bLac sens, MazF activator)
COc1ccccc1OCC(=O)Nc1cc(S(=O)(=O)N2CCOCC2)ccc1N1CCCCC1	none
CCCCn1c(N)c(N(CCOC)C(=O)COC(=O)c2ccccc2NCCO)c(=O)[nH]c1=O	Mtb FBA inh 124 (no result: Mtb bLac sens)
CC(C)CN(c1ccccc1)S(=O)(=O)c1nnc(NC(=O)c2ccco2)s1	GDH-TPI inh 35
Cc1ccc(S(=O)(=O)NC(C(=O)Oc2ccc3ccc(=O)oc3c2)c2ccccc2)cc1 (stereo not given)	Mtb FBA inh active
CC12CCC(C(=O)Nc3c(Cl)cccc3Cl)(C(Br)C1=O)C2(C)C (stereo not given)	none
Cc1ccc(CNc2nc(N)c([N+](=O)[O-])c(NCc3ccccc3)n2)cc1	none
O=S1(=O)CC2c3ccc(F)cc3CN2CN1C1CCCC1 (stereo not given)	none (no result: GDH-TPI inh, Mtb FBA inh, Mtb bLac sens, MazF activator)
Cc1[nH]n(-c2ccccc2)c(=O)c1/C=N/NC(=O)c1ccc(O)cc1O	GDH-TPI inh 36 (no result: CCHF vOTU inh)
N#Cc1cccc(Cn2ccc3ccc(-c4ccc5ccn(Cc6ccccc6)c5c4)cc32)c1	none (no result: GDH-TPI inh, Mtb FBA inh, Mtb bLac sens, MazF activator)
CCOc1ccc(-c2cc(C(C)=O)c3n(c2=O)CCC3)cc1	none (no result: GDH-TPI inh, Mtb FBA inh, Mtb bLac sens, MazF activator)
O=C(N/N=C/c1ccsc1)c1ccccn1	none
CCCCNS(=O)(=O)/C=C/c1ccc(F)cc1CNC(=O)OC(C)(C)C	none (no result: GDH-TPI inh, Mtb FBA inh, Mtb bLac sens, MazF activator)
O=C(Nc1ccc2nn(-c3ccccc3)nc2c1)c1cccnc1	GDH-TPI inh 35
Cc1ccc(C2OCC(C)([N+](=O)[O-])CO2)cc1 (stereo not given)	none (no result: Mtb bLac sens)
